Screens as filed in PubChem BioAssay.
DRD3 agonist – D3 dopamine receptor (human) agonism; P35462; D3R DiscoveRx beta-arrestin cells, luminescence, 90 min; max activation, %; 0.58% of 410,000 active; in the data active means max activation above about 30%; further: 0% is about no effect
Target sequence (P35462 whole entry, looked up): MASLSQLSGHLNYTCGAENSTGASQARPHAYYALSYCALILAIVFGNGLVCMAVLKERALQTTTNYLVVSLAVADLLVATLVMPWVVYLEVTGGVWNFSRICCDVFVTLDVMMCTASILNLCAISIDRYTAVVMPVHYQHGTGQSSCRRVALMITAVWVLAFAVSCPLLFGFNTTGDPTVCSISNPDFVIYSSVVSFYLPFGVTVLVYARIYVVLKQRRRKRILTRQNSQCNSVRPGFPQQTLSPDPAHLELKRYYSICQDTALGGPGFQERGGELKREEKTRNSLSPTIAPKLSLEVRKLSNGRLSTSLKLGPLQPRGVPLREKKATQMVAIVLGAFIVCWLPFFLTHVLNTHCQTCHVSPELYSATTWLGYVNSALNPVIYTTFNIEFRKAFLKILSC
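Cells at 1500/well, incubated overnight, then treated with pinned compounds (dopamine as control) for 90 min at 37 degrees C. DiscoveRx reagent added for 30 - 60 minutes at room temperature; luminescence read.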
D1 PAM – human D1 dopamine receptor positive modulation. 0.036% of 360,000 active. AID 504651. potentiation, % at 10 µM. HEK293 TREx D1 cells, calcium flux, dopamine EC20 potentiation. P21728; in the data active means potentiation above about 30%; further: 0% is about no effect
DRD3 antagonist – antagonists of human D3 dopamine receptor | D3R cells, DiscoveRx beta-arrestin luminescence, antagonist mode; stronger effect = lower value | max response, negative = inhibition, % | 2.5% of 360,000 active | AID 652054 | P35462; in the data active means max response below about -50%; inconclusive means no clear call, values can overlap the other calls; further: on the % scale 0 is the no-effect control and ±100 the full control effect
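Cells expressing the human receptor were seeded at 1500 cells/well, incubated overnight at 37 degrees C in 5% CO2, then exposed to library compounds with dopamine controls for 90 minutes at 37 degrees C before luminescent detection.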
D1 antagonist – blocks dopamine activation of the human D1 receptor | P21728 | HEK293 TREx D1 cells, calcium flux, dopamine EC80; stronger effect = lower value | activity change, negative = inhibition, % at 10 µM | 3.2% of 360,000 active | AID 504652; in the data active means activity change below about -30%; further: on the % scale 0 is the no-effect control and ±100 the full control effect
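Using tetracycline-induced force-coupled D1 Hek293 cells and a calcium dye, signals were followed for 180 s after compound, then for 180 s after EC80 dopamine, to detect inhibitors.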
D1 agonist – activates the human D1 dopamine receptor. activation, % at 2 µM. AID 504660. P21728. HEK293 T-REx D1 cells, calcium flux, agonist mode. 1% of 360,000 active; in the data active means activation above about 30%; further: 0% is about no effect
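Agonism was scored from calcium flux recorded over 180 s (1 read/s) after pintool compound addition, following a 10-cycle baseline. Cells were inducible force-coupled HEK293 TREx D1, plated overnight at 30 C and loaded with no-wash calcium dye.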
* hit, by the source's call; ? = inconclusive; · = no result given; ! = not confirmed by another sample. Rows were chosen to be rich in hits. Some 6.1% of all compounds tested hit in one or more screens of this group.

SMILES	DRD3 agonist	D1 PAM	DRD3 antagonist	D1 antagonist	D1 agonist
COc1ccc(CCNC(=O)C2(c3cccs3)CCOCC2)cc1OC	-6	0	·	·	-1
Cc1cc(Cl)ccc1Oc1nccc(N(C)C)c1C#N	28	-11	6	-37*	10
COc1ccc(C)c(-n2c(=O)n(Cc3ccccc3)c(=O)c3[nH]cnc32)c1	-29	-1	-97*	-16	1
CC1(C)CC(=O)c2cc(-c3nc(-c4ccc(Cl)cc4)cs3)c(=O)n(-c3cccc(F)c3)c2C1	-8	-1	·	-16	0
CCNC(=O)C1CCCN(C(=O)c2ccc(OC)c(OC)c2)CC1 (stereo unspecified)	79*	·	20	·	·
Cn1c(=O)c2c(-c3ccccc3)n(-c3cc([N+](=O)[O-])ccc3O)cc2n(C)c1=O	-7	·	-51*	·	·
COC(=O)c1ccc2nc(-c3ccc(C)cc3)c(Cc3cccc(F)c3)n2c1	21	·	100	·	·
CCCN1CCC(=O)N([C@H](COc2ccccc2)c2ccccc2)CC1	-74	1	-104*	-11	3
CCc1ccc(C(=O)c2cn(CC(=O)Nc3ccc4c(c3)OCO4)c3ccc(OC)cc3c2=O)cc1	3	-1	·	-2	2
O=C(NNC(=O)c1cc2cc(Br)ccc2oc1=O)c1ccc(O)cc1	-1	4	-62*	-19	-1
CN(c1ccccc1)C(CNS(=O)(=O)c1ccccc1)c1ccccc1 (stereo unspecified)	7	-2	·	7	3
Cc1cc(-n2c(C)nc3ccccc3c2=O)ccc1NC(=O)c1cccc([N+](=O)[O-])c1	-9	3	·	·	-3
COc1ccc(C2/C=C\CN(C(=O)c3ccc(C)cc3)[C@H](Cc3ccccc3)C(=O)N2Cc2ccc(F)cc2)cc1 (stereo partly specified)	2	6	-19	-50*	3
CCNc1cc2oc(=O)c(CN3CCOCC3)c(C)c2cc1C	-12	-2	-67*	6	0
Cc1ccc(S(=O)(=O)CC(=O)c2ccccc2)cc1	7	-2	5	-2	3
Cc1cc(NC(=O)CN(C)S(=O)(=O)c2ccc3c(c2)CCC(=O)N3)ccc1Br	-1	-5	·	-7	6
CCc1ccccc1NC(=O)c1ccc(Cn2cc([N+](=O)[O-])cn2)cc1	-6	-3	0	-5	38*
Cc1nc2cc(-c3ccccc3)nn2c(C)c1CCC(=O)NCc1cccc(Cl)c1	5	-5	·	-28	3
COc1ccc(N=C2NC(=O)S/C2=C\c2ccc(N(C)C)cc2)cc1	-16	2	-66*	-5	67*
O=C(O)CCCn1cc(NC(=O)COc2ccccc2F)cn1	5	1	9	-39*!	8
C/C(=N\NC(=S)NCc1ccccc1)c1ccc(Br)cc1	-5	1	-14	16	4
CCN(CCCNC(=O)c1nn(-c2ccc(C)cc2)c(=O)c2c1c1ccccc1n2C)c1ccccc1	-15	2	·	5	0
CCOC(=O)Cc1csc(NC(=O)CSc2nnc(C3CC3)n2C)n1	1	0	-50*	5	1
CCOC(=O)C1CCCN(Cc2ccc(O)c(OC)c2)C1 (stereo unspecified)	-10	-10	?	14	2
O=C(Nc1nc2ccccc2n1CCN1CCCC1)c1ccc(Cl)cc1	-27	-1	-7	9	1
SMILES	DRD3 agonist	D1 PAM	DRD3 antagonist	D1 antagonist	D1 agonist
NNc1nc(Nc2ccc([N+](=O)[O-])cc2)nc(N2CCCCCC2)n1	-25	-4	-52*	3	3
CCOc1ccc(Cl)cc1-c1cc(C(=O)NCC2CCCCC2)[nH]n1	-20	·	?	·	·
O=C(NC1CC1)c1sc2ccccc2c1Cl	3	-4	3	-2	1
Cc1cc(C(=O)O)ccc1NCc1cccnc1	2	-2	11	4	2
Cc1cc2c(s1)c1cnn(Cc3ccc4ccccc4c3)c(=O)c1n2C	·	-5	·	-2	4
O=C(CCN1C(=O)C2C3CCC(C3)C2C1=O)OCC(=O)c1ccc(Br)cc1 (stereo unspecified)	-2	-2	-20	-31*	11
COc1ccc(-c2noc(N(c3ccc(F)c(Cl)c3)c3nc(-c4ccc(OC)c(OC)c4)no3)n2)cc1OC	1	0	·	-20	6
COc1cccc(/C=N/NC(=O)c2[nH]c(C)c(C(=O)N/N=C/c3cccc(OC)c3O)c2C)c1O	-5	-7	16	-77*	0
CCN1CCC(N(Cc2ccc3c(c2)OCO3)C(=O)Nc2cc(Cl)ccc2C(=O)OC)CC1	-26	-3	·	-9	49*
CC1CCCN(C(=O)COC(=O)/C=C/c2ccc(C(F)(F)F)cc2)C1 (stereo unspecified)	2	-17	5	-47*	5
COc1cccc2c1C(=O)c1ccc3ccccc3c1C2=O	3	-2	-15	-35*	1
Cc1ccccc1CN1c2ccccc2-c2nc(SCC(=O)c3ccccc3)ncc2S1(=O)=O	3	2	·	-38*	2
Cc1cc(C)cc(NC(=O)Cc2noc3ccccc23)c1	-24	-2	·	-63*	-1
CCC(=O)N1CCc2cc(S(=O)(=O)CCC(=O)N3CCN(c4cccc(C)c4)C(C)C3)ccc21 (stereo unspecified)	12	0	·	-18	2
COc1ccc(-c2c3c(=O)n(C)c(=O)n(C)c3c3n2-c2ccccc2NC3c2ccco2)cc1 (stereo unspecified)	-21	-3	·	-4	1
Cc1ccc(C(=O)NC(=S)N2CCN(c3ccc([N+](=O)[O-])cc3)CC2)cc1	-23	-4	-53*	-8	-1
CNc1nc(-c2ccc(S(=O)(=O)N3CCCCC3)cc2)cs1	0	-4	-17	-33*	10
O=C(Nc1cccc(NC(=O)c2ccc(Cl)cc2)n1)c1ccc(Cl)cc1	1	-4	13	-33*	6
COC(=O)c1ccc(CNC(=O)COC(=O)CCC(=O)c2ccc(F)cc2)cc1	4	·	6	·	·
COc1cccc(CN2CCN(C(=O)c3ccc(-c4ccccc4)cc3)CC2)c1OC	0	2	-5	-37*	5
CCOC(=O)c1cc(-c2ccccc2)n(CC(=O)NC2CCC(C)CC2)c1C (stereo unspecified)	7	-4	·	-3	1
COc1ccc(NC(=O)C2CCC(CNc3c(N4CCC(C)CC4)c(=O)c3=O)CC2)cc1OC (stereo unspecified)	2	·	-105*!	20	1
Cc1cccc(NC(=O)Nc2ccc3c(c2)CCC3)c1	4	-5	17	-30*	12
O=S(=O)(c1ccc2nc(Nc3ccc(Br)cc3F)ccc2c1)N1CCCC1	-8	0	·	1	4
Fc1ccc(-c2nc3c(Cl)cc(C(F)(F)F)cn3c2Cc2cccc(F)c2)cc1	-6	·	0	·	·
